The nature of assay [1]: qHTS assay to identify small molecule antagonists of the estrogen receptor alpha (ER-alpha) signaling pathway using the BG1 cell line in the presence of 0.1 nM 17-beta-estradiol - cell viability counter screen (AID 1259241). Note: nearly all actives have a fitted effect of over 40% in size. Put shortly:
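Cytotoxicity counter-screen: live-cell protease activity measured by fluorescence (30 min reagent step) in the same wells. Cells were VM7Luc4E2 with endogenous ER-alpha and ERE-driven luciferase, treated 22 hr at 37C alongside 0.1 nM 17beta-estradiol final.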

Assay [2] in a line: qHTS assay to identify small molecule antagonists of the androgen receptor (AR) signaling pathway using the MDA cell line in the presence of 0.5 nM R1881 - cell viability counter screen (AID 1259242). Note: nearly all actives have a fitted effect of over 45% in size. Put shortly: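 MDA-kb2 cells (human breast carcinoma, stably carrying MMTV-luciferase reporter) were exposed to compounds with 0.5 nM R1881 (final) for 16 hr at 37C, 0% CO2; viability then read as live-cell protease fluorescence (CellTiter-Fluor, 30 min) in the same wells.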

The target in assay [3] is Estrogen receptor (Homo sapiens) (UniProt P03372). The assay is described as follows: qHTS assay to identify small molecule antagonists of the estrogen receptor alpha (ER-alpha) signaling pathway using the BG1 cell line in the presence of 0.1 nM 17-beta-estradiol (AID 1259244). Note: nearly all actives have a fitted effect of over 50% in size. Put shortly:
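VM7Luc4E2 cells (endogenous full-length ER-alpha, stable 4xERE-luciferase) were grown 5 days in phenol red-free medium with charcoal-stripped FBS, then exposed 22 h at 37C to compounds plus 0.1 nM (final) 17beta-estradiol; ONE-Glo luminescence read-out.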
A general note: Quantitative high-throughput screening tests each substance at several concentrations.

Assay [4] is described as follows: qHTS assay to identify small molecule HDAC inhibitors (AID 1259364). Note: top concentration of the series differs between compounds; nearly all actives have a fitted effect of over 45% in size. The procedure, abridged:
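Wild-type HCT-116 cells were plated overnight, exposed to compounds for 2 h at 37 °C, then given HDAC-Glo class I/II luminogenic reagent for 30 min at room temperature before luminescence was read.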

Assay [5] is described as follows: qHTS assay to identify small molecule HDAC inhibitors - cell viability counter screen (AID 1259365). Note: series mostly up to about 92 µM; nearly all actives have a fitted effect of over 50% in size. The procedure, abridged:
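CellTiter-Glo luminescence (30 min, room temperature) reported viability after a 2 h compound exposure at 37 C. Cells: wild-type HCT-116, 1,500 per well, seeded the night before.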

Assay [6] can be described thus: qHTS assay to identify small molecule agonists of the sonic hedgehog signaling (Shh) pathway - cell viability counter screen (AID 1259366). Note: nearly all actives have a fitted effect of over 50% in size. Note: potency is the fitted concentration of half-maximal effect. Put shortly: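 Cytotoxicity counter screen: CellTiter-Fluor reagent added after 23 h compound exposure, then 1 h at 37C and fluorescence read. Cells were 3T3 Gli1-Luc, seeded 2,000 per well and dosed 4 h post-plating.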
Assay [7] is described as follows: qHTS assay to identify small molecule antagonists of the sonic hedgehog signaling (Shh) pathway - cell viability counter screen (AID 1259367). Note: nearly all actives have a fitted effect of over 55% in size. Note: potency is the fitted concentration of half-maximal effect. The procedure, abridged: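 NIH/3T3-derived Gli1-Luc reporter cells, 2,000/well, plated 4 hr before compound addition, then stimulated with conditioned medium for 24 hr at 37C. Viability measured in the same wells by CellTiter-Fluor fluorescence, reagent added at 23 hr for 1 hr.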

Assay [8] can be described thus: qHTS assay to identify small molecule agonists of the sonic hedgehog signaling (Shh) pathway (AID 1259368; calls by dose curve; note: series mostly up to about 92 µM; nearly all actives have a fitted effect of over 15% in size). Put shortly:
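NIH/3T3-derived 3T3Gli1-Luc cells carrying a stably integrated Gli1 response element–firefly luciferase reporter were plated, left 4 hr at 37 C, then given compounds in DMSO for 24 hr. Luminescence was read 30 min after adding luciferase reagent.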

Assay [9] can be described thus: qHTS assay to identify small molecule phospholipidosis (PLD) inducers (AID 1259344; active = well fitted curve in the direction sought with a large enough effect; an effect the other way counts as inactive or inconclusive). Put shortly:
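HepG2 cells, 900/well, treated with compound plus LipidTOX Red for 24 h at 37 C; amiodarone positive and DMSO negative controls. Fixed with paraformaldehyde/Hoechst, then high-content imaging scored LipidTOX pit count and integrated intensity per well and per cell.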

The structures appear in SMILES notation. Values joined by “and” are separate entries in the source; they are usually repeats but may differ in a detail not shown here. Identical values can stand only once. Values without a mark were called inactive. Results filed as inconclusive are left out. Active and inactive are the calls of the source. Unless noted, calls come from the whole dose curve; as a rule, active = well fitted curve in the direction sought with a large enough effect in the repeat runs; inconclusive = weak or mixed curves; inactive = no such curve, though single readings can be large; an effect the other way counts as inactive or inconclusive.
% is set by controls: 0 for no effect and ±100 for the full control effect.

Estrogen receptor (Homo sapiens), sequence (P03372 whole entry, looked up): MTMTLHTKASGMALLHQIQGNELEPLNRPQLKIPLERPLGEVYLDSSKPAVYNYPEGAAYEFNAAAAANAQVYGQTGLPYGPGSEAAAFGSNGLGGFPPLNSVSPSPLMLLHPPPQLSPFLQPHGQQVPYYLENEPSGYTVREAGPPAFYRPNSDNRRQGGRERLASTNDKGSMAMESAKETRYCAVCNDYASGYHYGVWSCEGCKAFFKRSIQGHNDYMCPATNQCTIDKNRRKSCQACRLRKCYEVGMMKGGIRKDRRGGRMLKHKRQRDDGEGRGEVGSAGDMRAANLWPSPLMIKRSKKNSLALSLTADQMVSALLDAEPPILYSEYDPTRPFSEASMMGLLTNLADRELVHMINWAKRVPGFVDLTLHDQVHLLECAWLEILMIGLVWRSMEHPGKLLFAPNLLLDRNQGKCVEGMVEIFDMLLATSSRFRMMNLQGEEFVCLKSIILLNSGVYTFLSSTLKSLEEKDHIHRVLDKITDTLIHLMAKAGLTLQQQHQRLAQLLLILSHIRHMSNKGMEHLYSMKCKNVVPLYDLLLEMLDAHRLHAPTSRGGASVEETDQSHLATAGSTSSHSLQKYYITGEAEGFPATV

Regarding `CNC(=O)Oc1cc(C)cc(C(C)C)c1`, the Potency entry in assay [1], in assay [2], in assay [3], in assay [4], in assay [5] and in assay [6] was “inactive” throughout. The Potency result in assay [7] and in assay [8] was “inactive” in each case.
Turning to `CN1C2CCC(C)(C)C1CC(OC(=O)C(O)(c1cccs1)c1cccs1)C2` (configuration not stated), the Potency entry in assay [1], in [2], in assay [3], in assay [4], in assay [5] and in [7] was “inactive” each time. Further, the Potency entry in assay [8] is “inactive”.
In the case of `CC1CCCC1`, the Potency result in assay [1], in assay [2], in assay [4], in assay [5], in assay [6] and in [7] was “inactive” each time. Moreover, the Potency result in [8] is “inactive”.
As for `ClC1=C(Cl)[C@]2(Cl)[C@H]3[C@H]([C@@H]4C=C[C@H]3C4)[C@@]1(Cl)C2(Cl)Cl`, the Potency entry in [1], in assay [2], in [3], in [4], in [6] and in assay [7] was “inactive” each time. Also, the Potency entry in [8] was “inactive”.
Take `ClSC(Cl)(Cl)Cl`: the Potency result in assay [1], in assay [2], in assay [4], in assay [5], in [6] and in assay [7] was “inactive” each time. In addition, in assay [8], the Potency entry was “inactive”.
On to `Nc1ccccc1-c1ccccc1`, for which the Potency result in [1], in assay [2], in assay [3], in assay [5], in assay [6] and in [7] was “inactive” throughout. Also, the Potency entry in [8] is “inactive”.
Take `CCC(C)Br` (configuration not stated): the Potency result in assay [1], in [2], in [4], in assay [5], in assay [6] and in assay [7] was “inactive” throughout. In addition, in [8], the Potency entry was “inactive”.
For the compound `CCn1cc[n+](C)c1` (tested in a mixture with another compound), the Potency entry in assay [1], in [2], in [4], in assay [5], in assay [6] and in assay [7] was “inactive” throughout. Moreover, the Potency result in assay [8] was “inactive”.
For the compound `C1=CCC=C1`, the Potency result in assay [1], in assay [2], in [4], in [5], in [6] and in [7] was “inactive” in each case. Further, in [8], the Potency result was “inactive”.
Turning to `O=S(=O)(O)F`, the Potency result in assay [1], in [2], in assay [4], in assay [5], in assay [6] and in assay [7] was “inactive” throughout. Besides, the Potency result in assay [8] was “inactive”.
Turning to `CC(Cc1ccc(O)cc1)NCC(O)c1cc(O)cc(O)c1` (configuration not stated), the Potency entry in assay [1], in [2], in assay [4], in [5] and in assay [8] was “inactive” in each case. Besides, the compound was called inactive in assay [9]. Moreover, the Potency was 8.41 µM (active) in assay [6] and 10.6 µM (active) in [7].
Regarding `NC(=O)C(Cl)Cl`, the Potency result in [1], in assay [2], in assay [4], in assay [5], in [6] and in assay [7] was “inactive” throughout. Moreover, the Potency entry in assay [8] was “inactive”.
With `CC[C@]1(O)CC[C@H]2[C@@H]3CCC4=CCCC[C@@H]4[C@H]3CC[C@@]21C`, the Potency entry in assay [1], in assay [2], in [4], in assay [5], in assay [6] and in [7] was “inactive” each time. Moreover, the Potency entry in assay [8] is “inactive”. Also, the call in assay [9] was inactive.
Turning to `O=Cc1ccccc1`, the Potency result in assay [1], in assay [2], in assay [4], in assay [6], in [7] and in [8] was “inactive” in each case. For the same compound, the compound was called inactive in assay [9].
As for `CCOP(=S)(OCC)SC(CCl)N1C(=O)c2ccccc2C1=O` (configuration not stated), the Potency result in assay [1], in assay [2], in assay [4], in assay [5], in [6] and in assay [7] was “inactive” in each case. In assay [8], the Potency result was “inactive”.
For the compound `[O-][Cl+3]([O-])([O-])O`, the Potency result in assay [1], in [2], in [4], in [5], in assay [6] and in [7] was “inactive” in each case. The Potency entry in assay [8] is “inactive”.
With `CN=C=O`, the Potency entry in assay [1], in assay [2], in assay [4], in assay [5], in [6] and in [7] was “inactive” in each case. Further, in assay [8], the Potency result is “inactive”.
`CCC1(CC)C(=O)N=C(O)NC1=O`: the Potency entry in assay [1], in assay [2], in assay [3], in assay [4], in [6] and in assay [8] was “inactive” in each case.
`C=CCOC(=O)c1ccccc1N`: the Potency entry in assay [1], in assay [2], in [4], in assay [5], in [6] and in [7] was “inactive” each time. Further, in assay [8], the Potency result is “inactive”.
As to `Cc1ccc2cc3c(ccc4ccccc43)c3c2c1CC3`, the Potency entry in assay [1], in [2], in assay [4], in assay [5], in assay [6] and in [7] was “inactive” throughout. The Potency entry in assay [8] is “inactive”.
As for `C[C@]12C/C(=C/O)C(=O)C[C@@H]1CC[C@@H]1[C@@H]2CC[C@@]2(C)[C@H]1CC[C@]2(C)O`, the Potency entry in [1], in [2], in assay [4], in assay [5] and in assay [8] was “inactive” each time. The compound was called inactive in [9]. Moreover, the Potency was 55 µM (active) and 21.1 µM (active) in assay [6]; 61.7 µM (active) in assay [7].
As to `CCN(CC)Cc1nccn1-c1ccc([N+](=O)[O-])cc1C(=O)c1ccccc1Cl`, the Potency result in assay [1], in assay [2], in assay [4] and in [8] was “inactive” each time. Moreover, the PLD induction in assay [9] is 0.825% [at 7.66 µM].
As for `CC(=O)[O-].CC(=O)[O-].O.O.[Zn+2]`, the Potency entry in assay [1], in [2], in assay [4], in [5], in [6] and in assay [7] was “inactive” each time. Also, the Potency result in [8] is “inactive”.
In the case of `O.O.O.O.O.O.O=S(=O)([O-])[O-].[Ni+2]`, the Potency entry in assay [1], in [2], in [4], in [5], in assay [6] and in assay [7] was “inactive” in each case. In assay [8], the Potency entry is “inactive”.
Turning to `O=C(N[C@H]1N=C(c2ccccc2F)c2cccc3c2N(CC3)C1=O)c1cc2ccccc2[nH]1`, the Potency result in assay [1], in assay [2], in [4], in assay [6], in [7] and in assay [8] was “inactive” throughout. Besides, the result in assay [9] was inactive.
Consider `COc1c2c(cc3c1OCO3)CCN(C)C2`, for which the Potency entry in assay [1], in assay [2], in [4], in assay [5], in [6] and in [8] was “inactive” each time. Further, the compound was called inactive in assay [9].
On to `CC1(C)[C@H](/C=C2\CCSC2=O)[C@@H]1C(=O)OCc1coc(Cc2ccccc2)c1`, for which the Potency result in [1], in assay [2], in [4], in assay [5], in [6] and in assay [7] was “inactive” throughout. The Potency entry in assay [8] was “inactive”.
On to `CN1C(=O)[C@@H](NC(=O)c2cc3ccccc3[nH]2)N=C(c2ccccc2)c2ccccc21`, for which the Potency entry in [1], in assay [2], in assay [4], in assay [6], in assay [7] and in assay [8] was “inactive” in each case. Besides, the compound was called inactive in [9].

These data come from PubChem BioAssay (Tox21).
